# NALP1 yeast inh – inhibitors of NALP1 inflammasome in yeast | S. cerevisiae NALP1/ASC/caspase-1 growth, X-gal OD620, 72 h | 280,000 tested, 0.61% active | AID 2071 | inhibition, % at 10 µM; in the data active means inhibition mostly above about 24%, no sharp cut-off; inactive means mostly below about 32%
# GRIN3A LBD mod – NR3A (human) ligand-binding domain modulation; NR3A LBD differential scanning fluorimetry, Tm shift; 0% = protein alone, 100% = glycine-bound protein; Tm shift relative to glycine control, % at 25 µM; 340,000 tested, 2.5% active; AID 1259313;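 active means melting temperature shift of at least 10% of the positive control shift, at one fixed dose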
# dFosB act-1 – mouse delta FosB homodimer activation. AID 493131. purified delta FosB, TAMRA-CDK5 oligo fluorescence polarization; percent of positive-control signal above neutral wells. 340,000 tested, 0.99% active. activation, % at 25 µM;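 active means mean activation above about 17%, with every replicate also reaching it, limit read from the data, passing the limit was not always enough; inconclusive means only one of the two conditions met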
# Target sequence (P13346 whole entry, looked up): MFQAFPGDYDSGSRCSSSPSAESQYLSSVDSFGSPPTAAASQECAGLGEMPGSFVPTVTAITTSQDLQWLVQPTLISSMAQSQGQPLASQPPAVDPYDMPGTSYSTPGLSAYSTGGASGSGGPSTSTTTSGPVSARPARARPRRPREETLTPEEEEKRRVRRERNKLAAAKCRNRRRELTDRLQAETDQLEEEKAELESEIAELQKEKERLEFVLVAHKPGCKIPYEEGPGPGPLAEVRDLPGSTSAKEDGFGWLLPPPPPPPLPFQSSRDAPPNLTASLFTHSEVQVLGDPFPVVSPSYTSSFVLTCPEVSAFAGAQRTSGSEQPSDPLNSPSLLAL
# UBC13 polyUb – human UBC13 polyubiquitination inhibition. UBC13 polyubiquitin chain formation, TR-FRET. 330,000 tested, 0.47% active. inhibition, % at 20 µM; in the data active means inhibition above about 45%, passing the limit was not always enough; inconclusive means no clear call, values can overlap the other calls
# Target sequence (P61088 whole entry, looked up): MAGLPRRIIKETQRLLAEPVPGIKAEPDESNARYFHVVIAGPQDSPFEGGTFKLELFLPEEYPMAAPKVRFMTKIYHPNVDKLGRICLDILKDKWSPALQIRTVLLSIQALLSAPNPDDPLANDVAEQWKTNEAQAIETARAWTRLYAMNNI
# Yeast superoxide – lowers age-related superoxide in aged yeast cells; S. cerevisiae aged cells, superoxide DHE fluorescence; active compounds read low; superoxide response (% of plate mean), % at 10 µM; 330,000 tested, 0.18% active; AID 2690;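 active means superoxide response under a set limit, about three screen SD below normal, cut at about 65% in these data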;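 further: yeast aged for seven days with compound at 30 °C before DHE staining; 100% = average MFI of all compound-treated wells on the plate with controls excluded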
# dFosB act-2 – delta FosB (mouse) homodimer activation; shares compounds with dFosB act-1; activation, % at 24.9 µM; 2,400 tested, under 10 active; purified delta FosB, TAMRA-CDK5 oligo fluorescence polarization; normalised: neutral wells 0, positive control 100; AID 588690;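 active means highest replicate activation at or above 34% and every replicate reaching that threshold; inconclusive means meets only one of the two criteria; inactive means meets neither criterion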;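 further: higher polarization means more probe DNA bound by delta FosB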
# Active calls of the source: *; ? = inconclusive; . = no result given. An excerpt weighted towards active compounds, which were near 4.3% of everything screened.
SMILES,NALP1 yeast inh,GRIN3A LBD mod,dFosB act-1,UBC13 polyUb,Yeast superoxide,dFosB act-2
C=CCn1c(SCc2nc3ccccc3c(=O)[nH]2)nc2scc(C3CC3)c2c1=O,15,-2,33*,14,116,3
Cc1cccc(C(=O)Oc2ccc(/C=N/NC(=O)c3ccc(O)cc3)cc2)c1,4,23*,34*,9,97,1
COc1ccc(-c2nc(C(N)=O)c3[nH]c(=O)n(-c4cccc(Cl)c4)c3n2)cc1OC,13,-2,29*,.,.,-17
CCNC(=O)NC(=O)C(C)OC(=O)c1ccc(-n2nc(SC)sc2=S)cc1 (configuration not stated),21,-2,-64,-3,111,.
O=C(Cn1nc(-c2ccccc2)ccc1=O)Nc1ccc(-n2cnnn2)cc1,.,-1,58*,-2,103,2
NC(=O)CSc1oc(-c2ccco2)nc1S(=O)(=O)c1ccc(Br)cc1,8,3,2,1,99,.
Cc1ccc(S(=O)(=O)N2CCC(C(=O)N[C@@H](C)C(=O)NC3CCCCC3)CC2)cc1,-5,4,39*,-1,107,7
CN(C)S(=O)(=O)c1cccc(NC(=S)NCCCn2ccnc2)c1,-7,-1,-5,2,101,.
O=C(NCCc1ccccc1)C1CCCN(c2ncnc3c2nc2n3CCCCC2)C1 (configuration not stated),5,-5,-8,6,102,.
Cc1ccc(/C=N/NC(=O)c2nnn(-c3nonc3N)c2CSc2ccccc2)cc1,4,40*,24*,-7,81,2
Oc1ccc(N=Nc2ccc(Br)cc2)c(O)c1,23,-19,6,-102,77,.
Cc1cc(C)cc(NC(=O)Cn2nnc(C(=O)NCc3ccccc3Cl)c2N)c1,-15,0,41*,1,102,0
CCn1cc(C(=O)NCCCN(CC(C)C)CC(C)C)c(=O)c2cc(S(=O)(=O)N(C)C3CCCCC3)ccc21,10,-1,-10,9,121,.
O=C(Nc1cccc(-c2cn3cccnc3n2)c1)c1ccco1,4,0,-19,10,91,.
COc1ccc(/C=N/NC(=O)c2ccc(COc3ccccc3Cl)o2)c(OC)c1C,14,-9,-12,5,98,.
Cc1nnsc1-c1onc(C)c1C(=O)Nc1cc(Cl)cc(Cl)c1,.,7,3,4,106,.
Cc1cccc(C2=NN(c3ccccc3)[C@@H](C(=O)N3CCOC3=O)[C@@H]2c2ccc(F)cc2)c1,.,-5,-11,.,114,.
CCOC(=O)C1(Cc2cccc(Cl)c2)CCCN(C(=O)c2ccc(COC)s2)C1 (configuration not stated),16,-3,-4,-3,92,.
COc1ccc(NS(=O)(=O)c2cn(C)nc2C)cc1,2,-1,5,12,104,.
C[C@@H]1CN([C@@H](C)CO)C(=O)c2cccc(NC(=O)Nc3ccc(F)cc3)c2O[C@@H]1CN(C)Cc1ccc(Oc2ccccc2)cc1,.,2,43*,13,120,0
CCOc1ccc(Oc2ccc(C(F)(F)F)cc2NC(=O)C2=COCCO2)cc1,.,-3,6,-6,87,.
O=C(CCCCn1c(=O)c2ccccc2n(CC(=O)NC2CCCC2)c1=O)NC1CCCC1,8,-3,2,8,89,.
CCOC(=O)c1sc(NC(=O)CN2C(=O)c3cccc4cccc(c34)C2=O)nc1C,-3,-1,47*,-5,93,-6
COc1ccc(NC(=O)c2oc3ccccc3c2NC(=O)c2ccco2)cc1,.,-17,21*,-13,104,-1
O=C(Nc1ccc(-c2nnn(CC(=O)N3CCN(C(=O)c4ccco4)CC3)n2)cc1)c1ccc(F)cc1,3,-2,35*,4,107,5
SMILES,NALP1 yeast inh,GRIN3A LBD mod,dFosB act-1,UBC13 polyUb,Yeast superoxide,dFosB act-2
CCc1cc2cc3c(cc2nc1SCC(=O)Nc1cc(C)on1)OCO3,2,0,49*,-18,106,-2
Cc1nn(C)c(C)c1NC(=O)CSc1nc(-c2ccccc2Cl)nc2c1cnn2-c1ccccc1,40,-2,122*,30,89,6
CC1CCc2c(sc(NC(=O)/C=C/c3cccs3)c2C(=O)O)C1 (configuration not stated),.,-2,-3,-7,109,.
COc1ccc(C(=O)CC(SCC(NC(C)=O)C(=O)O)c2ccc(Cl)cc2)cc1OC (configuration not stated),9,3,-2,8,96,.
CC(=O)NCCC(=O)Nc1cc(S(=O)(=O)N2CCCCC2)ccc1Oc1ccccc1,16,0,-3,-8,92,.
COc1ccc(CCNc2cc(C)nc3c(-c4ccccc4OC)cnn23)cc1OC,21,-1,-6,8,89,.
CC(C)(C)OC(=O)CNC(=O)c1[nH]cnc1C(=O)Nc1ccc(CNC(=O)OC(C)(C)C)cc1,.,-15,-13,10,107,.
COCCCn1c(=O)c2ccccc2n(CC(=O)Nc2ccc3c(c2)OCCO3)c1=O,15,7,-4,4,104,.
CCCCOc1ccc(N=Cc2ccc[nH]2)cc1,19,-429,2,-4,94,.
Cc1ccc(-c2c(C(=O)N/N=C/c3ccc4c(c3)OCO4)nnn2-c2nonc2N)cc1,15,1,45*,4,82,0
Cc1ccc(NC(=O)CC2S/C(=N/N=C/c3ccco3)NC2=O)cc1Cl (configuration not stated),15,4,33*,-18,95,-1
CCOc1ccc(-n2c(SCC(=O)Nc3cc(C)on3)nc3c([nH]c4ccccc43)c2=O)cc1,.,3,41*,3,104,3
Cc1ccc(C(=O)NC(=S)N2CCN(C)CC2)cc1Br,2,1,5,4,.,.
COc1ccc(NC(=O)NNC(=O)COc2ccc(Cl)cc2C)cc1OC,17,-3,45*,-3,87,4
CC(=O)c1ccc(OCC(=O)Nc2ccccc2C(=O)NC2CC2)cc1,14,2,30*,2,95,0
Cc1ccc(C)c(NC(=O)CSc2nnc(-c3n[nH]c4ccccc34)o2)c1,13,-8,34*,4,105,-1
CCc1ccc(NC(=O)Nc2cccs2)cc1,10,9,-7,-2,111,.
COc1ccc(C(=O)NC(=S)Nc2ccc(NC(=O)c3ccco3)cc2)cc1[N+](=O)[O-],28,30*,29*,-2,96,0
COc1ccc(/C=N/NC(=O)c2ccc(COc3ccccc3Cl)o2)cc1,18,-4,28*,6,100,8
COc1ccccc1CCNC(=O)C(=O)Nc1cc2c3c(c1)CC(=O)N3CCC2,.,-1,-1,-8,98,.
O=C(N/N=C/c1ccc(OC(=O)c2cccs2)cc1)c1cccc(F)c1,38,-3,61*,1,92,0
O=C(CSc1ccc(-c2ccc(-n3cccn3)cc2)nn1)Nc1ccccc1F,.,2,25*,-8,101,3
O=C(Cn1ncc2c([nH]c3ccccc32)c1=O)Nc1ccc(F)cc1F,16,-1,64*,-9,103,9
CCN(CC)S(=O)(=O)c1cccc(C(=O)Nc2nc3cc4c(cc3s2)OCCO4)c1,6,-2,23*,4,133,-6
